This note sets out measurements from PubChem BioAssay (NCATS).

This test in a line: qHTS profiling of the MIPE4 collection as inhibitors of Plasmodium falciparum (DD2) proliferation (AID 743345). The settings on record: P. falciparum Dd2 in erythrocytes, SYBR Green DNA, 72 h; at 28.5 µM (top of the series) unless noted. The text has this: Plasmodium falciparum is a virulent malarial parasite that kills 1-2 million people worldwide each year. Transmitted by mosquitoes, the sporozoite form of the parasite enters the blood stream to infect hepatocytes, where they become merozoites that infect red blood cells (erythrocytes). Within erythrocytes, merozoites begin a […] cycle of growth and division, after which the parasite is released to infect new red blood cells. Gametocytes, which form within erythrocytes as well, circulate in the bloodstream and are ingested by the mosquito, thereby completing the life cycle. To profile malarial isolates for differential chemical responses and to identify inhibitors of malarial growth, an assay that measures P. falciparum growth and replication within erythrocytes was employed. This assay uses a DNA binding fluorescent dye (SYBR Green) to detect parasite DNA following cell lysis. Because mature erythrocytes lack DNA, only Plasmodium-derived DNA is detected.
The SYBR Green viability assay was adapted from a method described previously (Plouffe et al., 2008). For screening 3 ul culture medium was dispensed into 1536 well black clear bottom plates (Aurora Biotechnologies) using a Multidrop Combi (Thermo Fisher Scientific Inc.), 23 nL compounds in DMSO were added by a pin tool (Kalypsys), and 5 ul of erythrocytes infected with P. falciparum (0.3% parasitemia, 2.5% hematocrit final concentration) were added. The plates were incubated at 37 C in a humidified incubator in 5% CO2 for 72 h, and 2 ul lysis buffer (20 mM Tris HCl, 10 mM EDTA, 0.16% saponin, 1.6% triton X, 10X SYBR Green I supplied as 10,000X […] by Invitrogen) was added to each well. The plates were mixed for 25 sec with gentle shaking and incubated overnight at room temperature in the dark. The following morning, fluorescence intensity at 485(14) nm excitation and 535(25) nm emission wavelengths was measured on an EnVision (Perkin Elmer) plate reader. Plate reads were normalized relative to the control inhibitor (0.29 uM artemisinin) and vehicle (DMSO) wells present on each plate and then corrected by an algorithm using vehicle-only control plates at the beginning and end of the compound plate stack.
Background: In qHTS, concentration-response curves come from the screen itself.
Consider `NS(=O)(=O)OC[C@@H]1C[C@@H](n2ccc3c(N[C@H]4CCc5ccccc54)ncnc32)C[C@H]1O`, for which the parasite growth remaining, % of DMSO control (lower = more inhibition) worked out at 92.9%.
Under `COC(=O)[C@@H]1CC2=CC(=O)CC[C@]2(C)[C@@]23O[C@@H]2C[C@@]2(C)[C@H](CC[C@@]24CCC(=O)O4)[C@@H]13` stands 87.1%.
In the case of `COc1ccc(Nc2cc(-c3cnc(N)nc3)nc(N3CCOCC3)n2)cn1` it was 11.1%.
In the case of `NC(=O)Nc1cc(-c2ccc(CN3CCOCC3)cc2)sc1C(N)=O`, the parasite growth remaining, % of DMSO control (lower = more inhibition) was determined as 46.5%.
Under `CC(C)(C)[C@H](NC(=O)c1ccc(N)c(Cl)c1)C(=O)N1CCC[C@@H]1C(=O)N[C@H](C#N)CC(=O)O` stands 110% [at 3.19 µM]; under `CCN1CCN(C(=O)N[C@H](C(=O)N[C@@H]2C(=O)N3C(C(=O)O)=C(CSc4nnnn4C)CS[C@@H]23)c2ccc(O)cc2)C(=O)C1=O`, 95.9% [at 9.64 µM]; under `COC[C@H](NC(=O)c1cnc(C)s1)C(=O)N[C@@H](COC)C(=O)N[C@@H](Cc1ccccc1)C(=O)[C@@]1(C)CO1`, 7.34%.
Under `CC(C)Oc1ccc(C(=O)N[C@H](CNC(=O)CN(C)C)Cc2ccc(-c3cn4cccc([C@H](C)O)c4n3)cc2)cc1Cl` stands 8.81%.
With `NC[C@H]1O[C@H](O[C@H]2[C@@H](O)[C@@H](O[C@H]3O[C@H](CO)[C@@H](O)[C@H](N)[C@@H]3O)[C@H](N)C[C@@H]2N)[C@H](N)C[C@H]1O`, the parasite growth remaining, % of DMSO control (lower = more inhibition) came out at 92.9%.
Take `Cn1cc(C[C@@H](N)C(=O)O)c2ccccc21`: the parasite growth remaining, % of DMSO control (lower = more inhibition) is 82.7% [at 9.64 µM].
Under `COc1cc(C=CC(=O)CC(=O)C=Cc2ccc(O)c(OC)c2)ccc1O` stands 7.94% [at 57.5 µM]; under `CN(C)c1ccc(C(=O)NCCCCCCC(=O)NO)cc1`, 7.09%.
Turning to `CCNC(=O)Nc1ccc(-c2nc3c(c(N4CCOC[C@H]4C)n2)CCN(C2COC2)C3)cc1`, the parasite growth remaining, % of DMSO control (lower = more inhibition) stood at 87.1%.
`C[C@H]1C[C@H]2[C@@H]3CCC4=CC(=O)C=C[C@]4(C)[C@@H]3C(=O)C[C@]2(C)[C@@]1(O)C(=O)CO`: the parasite growth remaining, % of DMSO control (lower = more inhibition) is 97.9%.
In the case of `COc1cccc2c1C(=O)c1c(O)c3c(c(O)c1C2=O)C[C@@](O)(C(=O)CO)C[C@@H]3O[C@H]1C[C@H](N)[C@H](OC2CCCCO2)[C@H](C)O1` (stereo not given in full), the parasite growth remaining, % of DMSO control (lower = more inhibition) stood at 7.89%.
As to `CC(C=CC(=O)NO)=C[C@@H](C)C(=O)c1ccc(N(C)C)cc1`, the parasite growth remaining, % of DMSO control (lower = more inhibition) worked out at 7.38%.
Under `C[C@H]1[C@@H](OC(=O)CCC(=O)O)O[C@@H]2O[C@@]3(C)CC[C@@H]4[C@H](C)CC[C@@H]1[C@@]24OO3` stands 7.38%; under `Cn1cc(-c2ccc3ncc(Cc4ccc5ncccc5c4)n3n2)cn1`, 60.3%.
Under `CC(C)n1cnc2c(NCCc3ccc(O)cc3)nc(-c3csc4ccccc34)nc21` stands 9.54%; under `O=C(C=CC=Cc1ccc2c(c1)OCO2)N1CCCCC1`, 15.8%; under `C[C@]12CCC(=O)C=C1[C@@H]1CC1[C@H]1[C@H]3[C@@H]4C[C@H]4[C@@]4(CCC(=O)O4)[C@@]3(C)CC[C@H]12` (stereo not given in full), 82.7%.
For `C[C@H](NC(=O)C(C#N)=Cc1cccc(Br)n1)c1ccccc1`, the parasite growth remaining, % of DMSO control (lower = more inhibition) amounted to 86.2%.
In the case of `CC(=O)N[C@@H]1[C@H](O[C@@H]2c3ccc(c(Cl)c3)Oc3cc4cc(c3O[C@H]3O[C@H](CO)[C@@H](O)[C@H](O)[C@H]3NC(=O)CCCCCCCC(C)C)Oc3ccc(cc3Cl)C[C@H]3NC(=O)[C@H](N)c5ccc(O)c(c5)Oc5cc(O)cc(c5)[C@H](NC3=O)C(=O)N[C@H]4C(=O)N[C@H]3C(=O)N[C@@H]2C(=O)N[C@@H](C(=O)O)c2cc(O)cc(O[C@H]4O[C@H](CO)[C@@H](O)[C@H](O)[C@H]4O)c2-c2cc3ccc2O)O[C@H](CO)[C@@H](O)[C@@H]1O` it was 99.1%.
Under `O=C(O)CCCCCC(=O)NN=C1CCCC1` stands 100%.
Regarding `CCCCCN=C(N)NN=Cc1c[nH]c2ccc(OC)cc12`, the parasite growth remaining, % of DMSO control (lower = more inhibition) stood at 7.01%.
Under `CCCNC(=O)[C@H]1O[C@H]1C(=O)N[C@H](C(=O)N1CCC[C@@H]1C(=O)OC)C(C)CC` (stereo not given in full) stands 94.3%; under `CC(=O)NCC(=O)N1[C@H]2CC[C@H]1c1cc(Nc3ncc(C(F)(F)F)c(NC4CCC4)n3)ccc12`, 15.3%.
In the case of `c1ccc2c(Oc3nc(Nc4ccc(N5CCOCC5)cc4)c4ncn(C5CCCCC5)c4n3)cccc2c1` it was 8.01%; in that of `CCc1c(O)cc(O)c(C(=O)c2ccc(OCCN3CCOCC3)c(OC)c2)c1CC(=O)N(CCOC)CCOC`, 12.7%; in that of `O=C(C=CC#Cc1cccc(NS(=O)(=O)c2ccccc2)c1)NO`, 7.17%.
With `CN1C(C(=O)Nc2ccccn2)=C(O)c2sc(Cl)cc2S1(=O)=O`, the parasite growth remaining, % of DMSO control (lower = more inhibition) amounted to 86.4%.
For the compound `C[C@@H]1C(=O)O[C@H]2CC34[C@H]5C[C@@H](C(C)(C)C)C36[C@H](OC(=O)[C@@H]6O)O[C@@]4(C(=O)O5)[C@]21O` (stereo not given in full), the parasite growth remaining, % of DMSO control (lower = more inhibition) came out at 97.7%.
Turning to `CCC[C@H]1C[C@H](C(=O)N[C@@H]([C@@H]2O[C@@H](SC)[C@@H](O)[C@@H](O)[C@@H]2O)[C@H](C)Cl)N(C)C1`, the parasite growth remaining, % of DMSO control (lower = more inhibition) worked out at 36%.
Regarding `CCc1cc(C(C)=NOCc2ccc(C3CCCCC3)c(C(F)(F)F)c2)ccc1CN1CC(C(=O)O)C1`, the parasite growth remaining, % of DMSO control (lower = more inhibition) is 69.4%.
Under `c1coc(CNc2ncnc3nc[nH]c23)c1` stands 26.3%; under `C[C@H](NCc1ccc(OCc2cccc(F)c2)cc1)C(N)=O`, 6.14%.
In the case of `CS(=O)(=O)N1CCc2c(-c3cnc(N)nc3)nc(N3CCOCC3)nc21` it was 9.76%.
`C=CC(=O)Nc1ccc2ncnc(Nc3ccc(OCc4cccc(F)c4)c(Cl)c3)c2c1`: the parasite growth remaining, % of DMSO control (lower = more inhibition) is 19.9%.
With `COc1cc([C@@H]2c3cc4c(cc3[C@@H](O[C@@H]3O[C@@H]5CO[C@@H](c6cccs6)O[C@@H]5[C@H](O)[C@@H]3O)[C@H]3COC(=O)[C@H]23)OCO4)cc(OC)c1O`, the parasite growth remaining, % of DMSO control (lower = more inhibition) is 8.04%.
In the case of `N#Cc1c(NC(=O)c2cccc3ccccc23)sc2c1CCCC2` it was 81.7%.
